The test system of assay [1] is TRPC4 beta (transient receptor potential cation channel C4), mouse. In words: activators of mouse TRPC4 channel, confirmation, cell-based, Fluo4 calcium, HEK293 TRPC4beta/mu-opioid, duplicates, 10 µM (AID 2426;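 active = fluorescence ratio normalized to control raised more than 50% in primary screen plus both repeat runs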). The note with it: Fluo4 calcium fluorescence, at 10 µM; active compounds read high.
Assay [2] has as its system transient receptor potential cation channel C4 beta (TRPC4), mouse. Description: activators of mouse TRPC4 channel, confirmation, cell-based, second round, Fluo4, HEK293 TRPC4beta/mu-opioid, 1 µM (AID 2461;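 active = primary screen active and over 50% activation in each of two duplicate runs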). Conditions: Fluo4 calcium fluorescence, at 1 µM; active compounds read high.
The test system of assay [3] is TRPC4 (transient receptor potential cation channel C4 beta), mouse. In words: positive allosteric modulators of mouse TRPC4, confirmation, cell-based, second round, Fluo-4, HEK293 TRPC4beta/mu-opioid, 1 µM (AID 2554;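 active = primary screen hit whose fluorescence ratio, in both repeats, exceeds the weak agonist control mean by 3 SD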). The note with it: DAMGO EC20, Fluo-4 calcium flux, at 1 µM; active compounds read high. In general terms: Calcium flux is commonly read through the fluorescence of an indicator in the cells.

For assay [4], the system named is TRPC4 beta (transient receptor potential cation channel C4), mouse. In words: positive allosteric modulators of mouse TRPC4, confirmation, cell-based, Fluo-4, HEK293 TRPC4beta/mu-opioid (AID 2555;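 active = primary screen hit whose calcium fluorescence ratio, in both repeats, exceeds the weak agonist control mean by 3 SD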). Conditions: DAMGO EC20, Fluo-4 calcium flux, at 10 µM; active compounds read high.
Assay [5] has as its target Short transient receptor potential channel 4 (Mus musculus) (UniProt Q9QUQ5). Description: inhibitors of mouse TRPC4 channel, confirmation, cell-based, Fluo4, HEK293 TRPC4beta/mu-opioid (AID 2636;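 active = calcium signal cut by more than 3 SD below the full-agonist control yet still positive, in both repeats and the earlier primary screen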). The note with it: DAMGO, Fluo4 calcium flux, at 10 µM; active compounds read high.
The target is the same in assay [6]. Description: inhibitors of mouse TRPC4 channel, confirmation, cell-based, second round, Fluo4, HEK293 TRPC4beta/mu-opioid, 1 µM (AID 2637;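 active = calcium signal ratio cut to more than 3 SD under the fully stimulated control mean yet still positive, in both repeats and the primary screen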;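 as to inhibition: percent of integrated ratio relative to wells lacking test compound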). Conditions: Fluo4 calcium flux, DAMGO, at 1 µM; active compounds read high.
Assay [7] has the same target. In words: mouse TRPC4 channel activators, dose response, cell-based, HEK293 TRPC4/mu-opioid, Fluo-4 calcium (AID 434937;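 active = primary screen activator hit with a dose response curve and TRPC4 channel activation at any tested dose; inactive = no activation, no dose response, or not a primary hit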).
For assay [8] the target is unchanged. Description: TRPC4 positive allosteric modulators, dose response, cell-based, HEK293 TRPC4/mu-opioid, Fluo-4 calcium, EC20 DAMGO (AID 434941;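 active = earlier screen potentiator hit that boosts the TRPC4 ion channel at some dose, with a dose response; inactive = no potentiation, no dose response, or not a prior hit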;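 also: calcium entry triggered by an EC20 dose of DAMGO at the co-expressed mu-opioid receptor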).
Assay [9] deals with Short transient receptor potential channel 6 (Mus musculus) (UniProt Q61143). In words: inhibition of mouse TRPC6 channel, confirmation, selectivity assay for TRPC4 inhibitor project, cell-based, HEK293, membrane potential dye, duplicate (AID 434948;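 active = active in primary screen and both duplicates, each dropping signal beyond three positive-control SD with fluorescence still positive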). Conditions: HEK293 TRPC6, membrane potential dye fluorescence, at 10 µM, stimulated with maximal-effect acetylcholine; active compounds read high.
Sequence of Short transient receptor potential channel 6 (Mus musculus) (Q61143 whole entry, looked up): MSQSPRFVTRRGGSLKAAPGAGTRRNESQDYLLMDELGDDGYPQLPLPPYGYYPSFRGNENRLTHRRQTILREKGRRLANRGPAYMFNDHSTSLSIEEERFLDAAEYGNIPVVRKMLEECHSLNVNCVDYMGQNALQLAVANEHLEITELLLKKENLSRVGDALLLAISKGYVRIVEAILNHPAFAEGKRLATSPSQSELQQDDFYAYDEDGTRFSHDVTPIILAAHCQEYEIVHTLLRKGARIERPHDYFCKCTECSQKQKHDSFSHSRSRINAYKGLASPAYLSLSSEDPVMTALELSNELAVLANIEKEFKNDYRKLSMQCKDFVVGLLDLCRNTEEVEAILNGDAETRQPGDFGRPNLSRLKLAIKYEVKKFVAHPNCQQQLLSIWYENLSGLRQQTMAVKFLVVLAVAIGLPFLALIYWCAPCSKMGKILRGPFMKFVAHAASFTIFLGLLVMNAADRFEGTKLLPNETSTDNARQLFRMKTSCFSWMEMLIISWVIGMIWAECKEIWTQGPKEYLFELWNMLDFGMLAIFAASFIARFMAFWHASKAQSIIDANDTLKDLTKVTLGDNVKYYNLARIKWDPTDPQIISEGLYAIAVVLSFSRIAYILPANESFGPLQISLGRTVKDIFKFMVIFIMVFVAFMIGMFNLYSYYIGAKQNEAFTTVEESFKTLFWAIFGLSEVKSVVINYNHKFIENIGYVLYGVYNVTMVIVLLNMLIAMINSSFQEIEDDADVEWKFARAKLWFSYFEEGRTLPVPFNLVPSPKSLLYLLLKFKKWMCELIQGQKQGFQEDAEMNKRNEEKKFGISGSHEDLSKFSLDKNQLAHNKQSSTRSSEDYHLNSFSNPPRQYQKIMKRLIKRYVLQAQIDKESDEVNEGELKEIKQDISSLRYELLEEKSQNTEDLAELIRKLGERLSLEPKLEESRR

Assay [10] shares this target. Description: activation of mouse TRPC6 channel, confirmation, selectivity assay for TRPC4 activator project, cell-based, HEK293, membrane potential dye, duplicate (AID 434950;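 active = membrane potential signal rise above negative control mean plus 3 SD in both duplicates, also active in the earlier TRPC4 screen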). Conditions: HEK293 TRPC6, membrane potential fluorescence, at 10 µM; active compounds read high.
Assay [11] shares this target. In words: TRPC6 potentiation by TRPC4 potentiator hits, confirmation, selectivity assay for TRPC4 potentiator project, HEK293 cells, membrane potential dye, duplicate (AID 434952). Conditions: HEK293 TRPC6, membrane potential dye fluorescence, at 10 µM, maximal acetylcholine added after compound; active compounds read high.
The target in assay [12] is Short transient receptor potential channel 4 (Mus musculus) (UniProt Q9QUQ5). In words: calcium flux activators in TRPC4/5HT1a cells, counter-screen for TRPC4 activator project, cell-based, second counter screen, HEK293 TRPC4/5HT1a, Fluo-4 (AID 434977;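 active = calcium signal rise above buffer-control mean plus 5 SD in both duplicates, and also a hit in the primary screen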). The note with it: Fluo-4 calcium flux, at 10 µM; active compounds read high.
Sequence of Short transient receptor potential channel 4 (Mus musculus) (Q9QUQ5 whole entry, looked up): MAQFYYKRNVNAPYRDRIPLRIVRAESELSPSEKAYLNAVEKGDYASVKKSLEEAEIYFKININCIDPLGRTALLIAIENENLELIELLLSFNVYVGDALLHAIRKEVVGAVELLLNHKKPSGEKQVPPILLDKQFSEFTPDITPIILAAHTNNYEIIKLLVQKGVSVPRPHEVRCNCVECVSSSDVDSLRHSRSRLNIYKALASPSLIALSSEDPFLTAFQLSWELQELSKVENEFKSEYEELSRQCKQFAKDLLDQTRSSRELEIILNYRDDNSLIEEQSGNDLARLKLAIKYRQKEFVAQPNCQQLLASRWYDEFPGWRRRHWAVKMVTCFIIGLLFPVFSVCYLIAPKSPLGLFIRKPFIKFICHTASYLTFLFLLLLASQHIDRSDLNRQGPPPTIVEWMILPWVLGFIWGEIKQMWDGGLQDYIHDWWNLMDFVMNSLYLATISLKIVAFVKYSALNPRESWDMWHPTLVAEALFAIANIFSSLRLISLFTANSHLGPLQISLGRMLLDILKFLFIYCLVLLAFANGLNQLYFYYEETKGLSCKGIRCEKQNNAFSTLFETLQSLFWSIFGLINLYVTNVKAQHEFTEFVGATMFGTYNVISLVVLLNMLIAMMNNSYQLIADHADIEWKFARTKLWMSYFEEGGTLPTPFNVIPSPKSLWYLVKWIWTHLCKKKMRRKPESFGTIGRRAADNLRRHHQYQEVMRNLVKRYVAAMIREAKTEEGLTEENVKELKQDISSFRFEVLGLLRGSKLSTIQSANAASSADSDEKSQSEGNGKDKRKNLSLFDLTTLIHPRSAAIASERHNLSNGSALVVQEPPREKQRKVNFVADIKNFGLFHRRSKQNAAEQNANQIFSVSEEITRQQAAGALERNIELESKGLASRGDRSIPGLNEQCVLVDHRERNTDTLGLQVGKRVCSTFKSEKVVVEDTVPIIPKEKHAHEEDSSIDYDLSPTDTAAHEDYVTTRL
Assay [13] in a line: calcium flux inhibitors in TRPC4/5HT1a cells, confirmation, counter-screen for TRPC4 inhibitor project, cell-based, second counter screen, HEK293 TRPC4/5HT1a, Fluo-4 (AID 434978;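 active = primary screen active whose calcium signal fell more than 3 SD beyond the full-serotonin control mean in both duplicate plates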;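 as to outcome: serotonin given first at submaximal then at maximal dose after compound preincubation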). Conditions: Fluo-4 calcium flux, at 10 µM, serotonin added to trigger calcium flux; active compounds read high.
Assay [14] relates to TRPC4 (mouse), co-expressed with 5HT1a in HEK293. In words: calcium flux potentiators in TRPC4/5HT1a cells, confirmation, counter-screen for TRPC4 potentiator project, cell-based, second counter screen, HEK293 TRPC4/5HT1a, Fluo-4 (AID 434979;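 active = signal rise over 3 SD above mean of control wells given weak agonist, in both repeats and first screen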). Conditions: Fluo-4 calcium flux, at 10 µM, serotonin added at its EC20 dose; active compounds read high.
A short description of assay [15]: calcium flux activation in mu-opioid HEK293 cells, confirmation, counter-screen for TRPC4 activator project, cell-based, HEK293 mu-opioid receptor line (AID 449723;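 active = hit in primary screen, with calcium signal over 5 SD above buffer well mean in both duplicates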;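 also: counter screen cells carry the mu-opioid receptor alone and lack TRPC4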). The note with it: Fluo-4 calcium fluorescence, at 10 µM; active compounds read high.
Assay [16] is described as follows: calcium flux enhancement in mu-opioid HEK293 cells, confirmation, counter-screen for TRPC4 allosteric potentiator project, cell-based, HEK293 mu-opioid receptor line (AID 449724;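 active = calcium signal rise more than 3 SD above the low-dose agonist control mean, in both duplicate plates and the primary screen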;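 also: HEK293 cells carrying mu-opioid receptor only with no TRPC4 channel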). The note with it: Fluo-4 calcium flux, at 10 µM, compound added before EC20 DAMGO stimulus; active compounds read high.

For some of these results: Entries with a potency or affinity are not part of this list. Activity calls are given as the source filed them.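 The calls were made as follows, unless noted: active = compound raising the membrane signal above positive-control mean plus 3 SD in both repeats, and a primary screen hit; inactive = the rest.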

Regarding `O=C(Cc1ccccc1)Nc1ccccc1Sc1ccccc1`, the outcome in assay [1], in assay [2], in [3], in [4], in assay [6] and in assay [7] was inactive. Also, the result in assay [8], in assay [9], in assay [10], in [11], in assay [12] and in assay [14] was inactive. For the same molecule, the outcome in [15] and in assay [16] was inactive. Besides, the inhibition is 86% (active) in assay [5] and 40.9% (active) in assay [13].

For `O=C(CCN1CCc2ccccc2C(O)(c2ccccc2)C1)c1ccc2c(c1)OCCO2` (stereo unspecified), the result in assay [1], in [2], in assay [3], in assay [4], in assay [5] and in assay [6] was inactive. The outcome in [7], in assay [8], in assay [9], in assay [10], in assay [11] and in [12] was inactive. Moreover, the result in assay [14], in [15] and in assay [16] was inactive. For the same molecule, the inhibition in [13] is 39.2% (active).

As for `CN(CC(=O)NC1CCCc2ccccc21)C1CCCCC1` (stereo unspecified), the outcome in assay [1], in [2], in assay [3], in assay [4], in [6] and in assay [7] was inactive. Also, the outcome in assay [8], in assay [9], in [10], in assay [11], in assay [12] and in [13] was inactive. The result in assay [14], in [15] and in [16] was inactive. Further, the inhibition in assay [5] was 80% (active).

Consider `Cc1cc(C)nc(NC(N)=NC2CCCCC2)n1`, for which the result in [1], in assay [2], in [3], in [4], in assay [7] and in [8] was inactive. Further, the outcome in [9], in [10], in assay [11], in [12], in [14] and in [15] was inactive. The result in [16] was inactive. Further, the values for the inhibition in [5], in assay [6] and in assay [13] were 92% (active), 43% (active) and 21.9% (active), respectively.

Turning to `Cc1cc(C)c2nc(C)cc(N/N=C/c3ccc(O)cc3)c2c1`, the outcome in assay [1], in assay [2], in assay [3], in assay [4], in assay [6] and in assay [7] was inactive. The result in assay [8], in assay [10], in [11], in assay [12], in assay [13] and in assay [14] was inactive. Besides, the result in assay [15] and in [16] was inactive. Moreover, the inhibition in assay [5] is 91% (active); in assay [9], 35% (active).

Consider `Fc1ccccc1COc1ccc(Br)cc1CNCC1CCCO1` (stereo unspecified), for which the outcome in [1], in assay [2], in [3], in assay [4], in [7] and in assay [8] was inactive. The molecule was classed as inactive in assay [10], in assay [11], in assay [12], in assay [14], in assay [15] and in assay [16]. Also, the inhibition in [5] is 91% (active); in [6] it was 42% (active); in assay [9] it was 39.5% (active); in assay [13] it was 16.8% (active).

Consider `Cn1c(-c2ccccc2)cnc1NCc1ccccc1`, for which the result in assay [1], in assay [2], in assay [3], in assay [4], in assay [7] and in assay [8] was inactive. The outcome in [9], in assay [10], in assay [11], in [12], in assay [14] and in assay [15] was inactive. Further, in assay [16], the result was inactive. Also, the inhibition in [5] is 86% (active); in assay [6], 44% (active); in assay [13] it was 38.6% (active).

Turning to `O=C(CN1CCN(Cc2ccccc2Cl)CC1)N=Nc1c(O)[nH]c2ccccc12`, the outcome in assay [1], in [2], in assay [3], in assay [4], in assay [7] and in assay [8] was inactive. Also, the outcome in assay [9], in [10], in assay [11], in assay [12], in [13] and in assay [14] was inactive. For the same molecule, the result in [15] and in assay [16] was inactive. For the same molecule, the inhibition in assay [5] was 90% (active); in assay [6] it was 50% (active).

`Cc1cccc(-n2nc(C)c3c(C(=O)O)cc(-c4cccs4)nc32)c1`: the outcome in [1], in [2], in assay [3], in assay [4], in [6] and in assay [7] was inactive. In addition, the outcome in assay [8], in [9], in assay [10], in [11], in assay [12] and in [14] was inactive. Further, the outcome in assay [15] and in assay [16] was inactive. Further, the inhibition was 89% (active) in [5] and 28.2% (active) in assay [13].

As for `NC1=NC2=C(CCCC2)C2(CCCCC2)S1`, the result in assay [1], in [2], in assay [3], in [4], in assay [6] and in assay [7] was inactive. Besides, the result in [8], in assay [10], in [11], in [12], in assay [14] and in [15] was inactive. Moreover, in assay [16], the result was inactive. Further, the inhibition in [5] was 91% (active); in [9], 44.5% (active); in [13] it was 14% (active).

Take `COc1cc(/C=C2\SC(=S)N(NS(=O)(=O)c3ccc(C)cc3)C2=O)cc(OC)c1OC`: the result in [1], in [2], in assay [3], in assay [4], in [6] and in [7] was inactive. Further, the result in assay [8], in assay [9], in assay [10], in assay [11], in assay [12] and in [14] was inactive. Further, the outcome in assay [15] and in [16] was inactive. Besides, the inhibition is 95% (active) in assay [5] and 34.5% (active) in assay [13].

On to `CN(C)C(CNC(=O)c1cccc(C(F)(F)F)c1)c1ccco1` (stereo unspecified), for which the result in assay [1], in [2], in assay [3], in assay [4], in assay [7] and in assay [8] was inactive. The outcome in assay [9], in assay [10], in assay [11], in [12], in assay [13] and in assay [14] was inactive. The result in assay [15] and in assay [16] was inactive. The inhibition in assay [5] was 67% (active); in assay [6] it was 69% (active).

`COc1ccc(NC(=O)c2c[nH]n3c(=O)cc(C4CCN(C(=O)OC(C)(C)C)CC4)nc23)cc1Cl`: the result in assay [1], in assay [2], in assay [3], in assay [4], in assay [7] and in [8] was inactive. For the same molecule, the outcome in assay [9], in assay [10], in assay [11], in assay [12], in [14] and in assay [15] was inactive. In addition, the outcome in assay [16] was inactive. Also, the inhibition in assay [5] was 86% (active); in [6], 41% (active); in [13], 40.1% (active).

As for `N#Cc1cccc2c1-c1ccccc1/C2=N/NC(N)=O`, the outcome in [1], in assay [2], in assay [3], in assay [4], in assay [7] and in assay [8] was inactive. Besides, the result in [9], in assay [10], in [11], in assay [12], in [14] and in assay [15] was inactive. The result in assay [16] was inactive. Also, the inhibition in assay [5] was 86% (active); in assay [6], 81% (active); in assay [13], 19.9% (active).

Take `Cc1ccc(N(C(=O)c2snc(C(N)=O)c2N)C(C(=O)NCC2CCCO2)c2ccc(C)o2)c(C)c1` (stereo unspecified): the outcome in assay [1], in assay [2], in [3], in assay [4], in assay [6] and in assay [7] was inactive. Further, the result in assay [8], in [9], in assay [10], in assay [11], in assay [12] and in [14] was inactive. Besides, the result in [15] and in [16] was inactive. Besides, the inhibition in assay [5] was 75% (active); in [13], 34% (active).

With `CCCCCC[N+](C)(C)CC/C=C1/c2ccccc2Sc2ccc(Cl)cc21`, the outcome in assay [1], in assay [2], in assay [3], in assay [4], in [7] and in assay [8] was inactive. In addition, the molecule was called inactive in assay [10], in assay [11], in assay [12], in assay [14], in assay [15] and in [16]. For the same molecule, the inhibition in assay [5] is 83% (active); in assay [6], 61% (active); in assay [9], 42.5% (active); in assay [13], 31.8% (active).

The inhibition is the relative decrease from the control value, in per cent.

The values are drawn from PubChem BioAssay.
